Several values for one entry are separate records, joined by “and”; a condition that tells them apart may be missing. Equal entries are not always repeated. Inconclusive results are not listed. Values without a mark were called inactive. Activity calls are given as the source filed them. The call rests on the fitted dose curve; in most records, active means well fitted curve in the direction sought with a large enough effect; inconclusive means small, poorly fitted or top-dose-only effect, or another doubt; inactive means no such curve, though single readings can be large; an effect the other way counts as inactive or inconclusive.

A short description of assay [1]: Viability qHTS for spleen associated tyrosine kinase inhibitor (SYKi) naive MV4-11 cells (AID 1963823). Further: nearly all actives have a fitted effect of over 40% in size. In a few lines: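 Seeding of 500 SYKi-naive MV4-11 cells per well onto pre-dispensed compounds preceded a 72 hr incubation at 37 C. Luminescent CellTiter-Glo signal, read after 10 min at room temperature, reflected viable cells.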
For orientation: Quantitative high-throughput screening tests each substance at several concentrations.

The nature of assay [2]: Viability qHTS for spleen associated tyrosine kinase inhibitor (SYKi) drug resistant MV4-11 cells (AID 1963824). Further: nearly all actives have a fitted effect of over 35% in size. The method in brief: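 CellTiter-Glo luminescence, read 10 min after reagent addition, reports viability after a 72 hr compound exposure. Cells are an MV4-11 line made resistant to SYK inhibition, seeded at 500 per well onto compound-containing plates.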
The nature of assay [3]: Quantitative highthroughput screen to assess conditional lethalithy of NOMO1 cells grown in RPMI1640 with dialyzed fetal bovine serum (RPMI+ds) (AID 1963877). Further: nearly all actives have a fitted effect of over 30% in size.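 On Viability: series mostly up to about 46 µM; 100% = DMSO control wells and 0% = empty wells.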 In a few lines:
(§1)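 Each medium arm—HPLM with 10% dialyzed FBS, or RPMI1640 with 5 mM glucose and 10% untreated or dialyzed FBS—was screened against an 11-point, 3-fold compound titration for 48 h at 37 °C, with CellTiter-Glo luminescence as endpoint.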

Assay [4] can be described thus: Quantitative highthroughput screen to assess conditional lethalithy of NOMO1 cells grown in Human Plasma-Like Medium with dialyzed fetal bovine serum (HPLM+ds) (AID 1963878). Further: nearly all actives have a fitted effect of over 35% in size.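 On Viability: 100% = DMSO wells and 0% = empty wells on each plate.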 The method in brief:
as §1

Assay [5] in a line: Quantitative highthroughput screen to assess conditional lethalithy of P12 Ichikawa cells grown in Human Plasma-Like Medium with dialyzed fetal bovine serum (HPLM+ds) (AID 1963879). Further: nearly all actives have a fitted effect of over 35% in size. On Viability: series mostly up to about 46 µM. The settings on record: Potency: viability. The method in brief:
as §1

A short description of assay [6]: Quantitative highthroughput screen to assess conditional lethalithy of P12 Ichikawa cells grown in RPMI1640 with dialyzed fetal bovine serum (RPMI+ds) (AID 1963880). Further: nearly all actives have a fitted effect of over 35% in size.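 On Viability: 100% = DMSO wells and 0% = empty wells on each plate.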 The following applies: Potency: P12-Ichikawa viability. The method in brief:
as §1

Assay [7] is described as follows: Quantitative highthroughput screen to assess conditional lethalithy of SEM cells grown in Human Plasma-Like Medium with dialyzed fetal bovine serum (HPLM+ds) (AID 1963882). Further: nearly all actives have a fitted effect of over 35% in size. The method in brief: as §1
Assay [8] in a line: Cellular viability qHTS for adrenocortical cancer (ACC) cell line SW-13 (AID 1963989). Further: nearly all actives have a fitted effect of over 65% in size.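 On activity (max response): cells grown in serum-free medium with ITS supplement; on the % scale 0 is the no-effect control and ±100 the full control effect.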 The following applies: SW-13 ACC cells viability, CellTiter-Glo, 48 h; activity (max response): stronger effect = lower value. In a few lines:
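SW-13 cells in ITS-supplemented serum-free DMEM were plated overnight, then exposed for 48 h at 37C to compound titrations (up to 46 uM final). Viability was read by CellTiter-Glo luminescence; four-parameter logistic fits gave IC50 and efficacy.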

Assay [9] is described as follows: Cellular viability qHTS for adrenocortical cancer (ACC) cell line NCI-H295R (AID 1963990). Further: nearly all actives have a fitted effect of over 60% in size. The method in brief: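 Luminescent ATP read-out (CellTiter-Glo, 20 min RT) after 48 h drug exposure of NCI-H295R cells; a titration up to 46 uM final. Data normalized to doxorubicin (100% inhibition) and DMSO (0%); 4-parameter fit gives IC50, max response.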
Assay [10] can be described thus: Quantitative highthroughput screen to assess conditional lethalithy of NOMO1 cells grown in RPMI1640 with untreated serum (RPMI+s) (AID 1963876). Further: nearly all actives have a fitted effect of over 35% in size.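 On Viability: 100% = DMSO wells and 0% = empty wells without cells.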 In a few lines: as §1
Assay [11] is described as follows: Quantitative highthroughput screen to assess conditional lethalithy of SEM cells grown in RPMI1640 with dialyzed fetal bovine serum (RPMI+ds) (AID 1963884). Further: nearly all actives have a fitted effect of over 35% in size.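 On Viability: series mostly up to about 46 µM; 100% = DMSO control wells and 0% = empty wells without cells.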 In a few lines: as §1
The nature of assay [12]: Quantitative highthroughput screen to assess conditional lethalithy of SEM cells grown in RPMI1640 with unreated serum (RPMI+s) (AID 1963883). Further: nearly all actives have a fitted effect of over 35% in size. In a few lines: as §1
Assay [13] is described as follows: Quantitative highthroughput screen to assess conditional lethalithy of P12 Ichikawa cells grown in RPMI1640 with untreated serum (RPMI+s) (AID 1963881). Further: nearly all actives have a fitted effect of over 35% in size. The settings on record: Potency: viability. In a few lines: as §1
Potency means the concentration at half of the fitted maximal effect.

Regarding `COc1ccc2nc3cc(Cl)ccc3c(Nc3cc(CN4CCCC4)c(O)c(CN4CCCC4)c3)c2n1`, the Potency was 0.742 µM (active) in [1]; 1.05 µM (active) in assay [2]; 16.6 µM (active) in assay [7]; 12.6 µM (active) in [8]; 5.62 µM (active) in assay [9]. For the same compound, the Potency entry in assay [3], in assay [4], in assay [5] and in assay [6] was “inactive” each time.

With `CNC1CCC(N(Cc2cccc(-c3ccncc3)c2)C(=O)c2sc3c(F)ccc(F)c3c2Cl)CC1` (stereo not given), the Potency in assay [1] was 2.63 µM (active) and 8.2 µM (active); in assay [2] it was 8.33 µM (active) and 7.31 µM (active); in [8], 10 µM (active); in assay [9], 7.08 µM (active). The Potency result in [10] is “inactive”.

For `CC(O)(C#Cc1ccc2c(c1)N(c1nc(N)ncc1Cl)CC2)c1nccs1` (stereo not given), the Potency in assay [1] is 13 µM (active); in assay [2], 10.3 µM (active). Moreover, the Potency entry in [3], in assay [4], in [5] and in [11] was “inactive” in each case.

`N#CC[C@H](C1CCCC1)n1cc(-c2ncnc3[nH]ccc23)cn1`: the Potency in assay [1] is 8.2 µM (active); in assay [2], 20.6 µM (active); in assay [10], 14.8 µM (active). Also, the activity (max response) in assay [8] was -17.5%.

In the case of `C=CC(=O)Nc1cccc(Oc2nc(Nc3ccc(N4CCN(C)CC4)cc3OC)ncc2Cl)c1`, the Potency was 1.64 µM (active) and 1.66 µM (active) in assay [1]; 2.06 µM (active) and 2.95 µM (active) in assay [2]; 3.72 µM (active) in assay [12]; 8.91 µM (active) in assay [8]; 8.91 µM (active) in [9]. The Potency result in assay [10] is “inactive”.

Turning to `CCn1c(-c2nonc2N)nc2cncc(CNC3CCNCC3)c21`, the Potency in assay [1] is 2.91 µM (active) and 2.95 µM (active); in assay [2] it was 7.31 µM (active) and 5.25 µM (active); in assay [3] it was 18.7 µM (active); in assay [4] it was 3.72 µM (active); in assay [5], 6.62 µM (active); in assay [6] it was 18.7 µM (active). Moreover, the Potency was 23.5 µM (active) in assay [13], 2.35 µM (active) in [12] and 10.5 µM (active) in [11]. Besides, the activity (max response) in assay [8] was -7.16%.
